# ALDH1A1 block: ALDH1A1 (human) enzyme inhibition. P00352. Purified ALDH1A1, NADH fluorescence, propionaldehyde substrate. Potency, µM (highest dose often 75.3 µM), for inactives: at the highest dose activity, negative = inhibition, actives largely listed as inhibitors. 220,000 tested, 7.3% active;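 also: potency is read from the fitted curve at half-maximal effect; plate controls were no enzyme wells and a reference inhibitor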
# Target sequence (P00352 whole entry, looked up): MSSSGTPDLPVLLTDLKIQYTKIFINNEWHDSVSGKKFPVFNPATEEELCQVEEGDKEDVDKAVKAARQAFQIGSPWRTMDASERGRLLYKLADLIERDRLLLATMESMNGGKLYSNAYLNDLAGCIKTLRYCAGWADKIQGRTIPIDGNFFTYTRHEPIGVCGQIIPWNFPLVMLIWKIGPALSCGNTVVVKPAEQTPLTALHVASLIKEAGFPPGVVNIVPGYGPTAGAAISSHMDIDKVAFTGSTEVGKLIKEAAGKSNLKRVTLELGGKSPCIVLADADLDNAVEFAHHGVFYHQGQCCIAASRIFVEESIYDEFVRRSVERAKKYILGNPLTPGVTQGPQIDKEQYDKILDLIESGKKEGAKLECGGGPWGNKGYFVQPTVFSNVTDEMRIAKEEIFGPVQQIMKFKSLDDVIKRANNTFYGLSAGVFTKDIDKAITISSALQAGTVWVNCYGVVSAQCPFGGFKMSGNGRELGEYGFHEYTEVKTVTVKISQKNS
# Lamin A splicing: changes lamin A minigene splicing in HeLa cells | HeLa LMNA splicing GFP/RFP minigene ratio, 48 h | Potency, µM (top dose mostly 46.1 µM), without a hit: at the top dose ratio change, negative = inhibition, hits mostly inhibitors | 200,000 tested, 0.01% active | AID 1487; active = well fitted inhibition curve with a large enough effect in the signal ratio, with a control signal flat, not every such curve was filed as active; inconclusive = small, poorly fitted or top-dose-only effect, or effect the other way, or a change in a side signal; the % refers to the signal ratio; also: potency is read from the fitted curve at half-maximal effect
#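 S3 HeLa stable clones carrying a lamin A-EGFP splicing minigene plus DsRed2 were seeded at 600 cells/well in Opti-MEM with 2% FBS, pin-dosed and incubated 48 h at 37°C. Acumen cytometry (488 nm) gave the GFP/RFP total-intensity ratio.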
# HPGD block: HPGD (human) dehydrogenase inhibition | P15428 | purified HPGD, NADH fluorescence kinetic, PGE2 substrate | Potency, µM, without a hit: top-dose activity change, negative = inhibition, hits mostly inhibitors | 150,000 tested, 4.3% active | AID 894; also: potency is read from the fitted curve at half-maximal effect
# Target sequence (P15428 whole entry, looked up): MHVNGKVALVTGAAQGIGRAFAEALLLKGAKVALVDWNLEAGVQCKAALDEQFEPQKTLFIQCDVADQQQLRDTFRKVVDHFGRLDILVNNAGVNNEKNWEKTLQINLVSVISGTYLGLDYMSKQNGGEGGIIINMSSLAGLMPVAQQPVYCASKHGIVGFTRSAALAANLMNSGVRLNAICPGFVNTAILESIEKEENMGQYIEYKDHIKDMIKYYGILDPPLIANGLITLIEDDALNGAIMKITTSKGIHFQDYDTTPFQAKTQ
#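 20 nM HPGD preincubated 15 min at room temperature with compound in 50 mM Tris-HCl pH 8, 0.01% Tween 20. Started with 1 mM NAD+ and 30 uM prostaglandin E2; NADH fluorescence (360/450 nm) read 5 times over 30-s intervals, last minus first.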
# PNC inhibitor: perinucleolar compartment assembly inhibition. activity change (PNC), negative = inhibition, % at 10 µM. PC3M PTB-GFP, PNC prevalence imaging, 16 h; stronger effect = lower value. 140,000 tested, 3.1% active;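 active = readout at or below -70, meaning at least 70% loss of cells showing the perinucleolar compartment, a nuclear body marking cancer cells; inconclusive = readout between -30 and a set limit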;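 also: plate controls were DMSO wells for no effect and camptothecin positive control wells for full effect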
#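 Read-out is percentage of cells bearing a perinucleolar compartment, from automated 20x imaging of fixed, Hoechst-stained PC3M PTB-GFP cells. Cells were seeded 4 h, then exposed 16 h to compound (23 nl of library stock) in duplicate plates.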
# 12-hLO inh: blocks human 12-lipoxygenase activity. P18054. purified 12-hLO, xylenol orange hydroperoxide absorbance. Potency, µM (doses to about 57.1 µM), for the others: at the highest dose activity change, negative = inhibition, actives largely listed as inhibitors. 150,000 tested, 0.12% active; active = well fitted inhibition curve with a large enough effect; inconclusive = small, poorly fitted or top-dose-only effect; also: potency is read from the fitted curve at half-maximal effect; nearly all actives have a fitted effect of over 55% in size
#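 150 nM 12hLO, 25 mM Hepes pH 7.0 + 0.01% Triton X-100; cpd preinc 15 min RT; 40 uM arachidonic acid, 30 min RT; Fe-XO 30 min; A573/A405 ratio as read-out.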
# * hit, by the source's call; u = inconclusive; x = no result shown; [ ] = remark or other dose. A selection: hits, their analogues and other compounds. The true share with any hit is near 10%. Unless noted, calls follow the shape of the dose curve; as a rule, active = well fitted inhibition curve with a large enough effect (not every such curve was filed as active); inconclusive = small, poorly fitted or top-dose-only effect, or another doubt; inactive = no such curve, though single readings can be large or run the other way. Unless noted, % is scaled to controls: 0 for no effect and ±100 for the full control effect.
SMILES,ALDH1A1 block,Lamin A splicing,HPGD block,PNC inhibitor,12-hLO inh
CCN1CCC(NC(=O)Nc2cccc(C(F)(F)F)c2)CC1,3.0%,x,x,x,x
O=S(=O)(Nc1cccc(-c2nc3cccnc3s2)c1)c1ccc2c(c1)OCCO2,u,u,-21.9%,-19.7,-9.5%
CCOC(=O)c1cc(S(=O)(=O)N2CCN(c3cc(Cl)ccc3C)CC2)[nH]n1,x,-10.0%[46 µM],x,x,x
O=C(CCN1CCc2ccccc2CC1)c1ccc2c(c1)OCCO2,0.112µM*,u,-20.7%,7.2,-5.4%
CC(=O)C(Sc1nc(-c2ccccc2Cl)nc2c1c(=O)n(C)c(=O)n2C)C(=O)N(C)C (centres undefined),x,-24.4%[46 µM],x,x,x
O=C(c1ccc(F)cc1F)C1CCN(c2ccc([N+](=O)[O-])cn2)CC1,20µM*,x,x,x,x
CCCCN(CCCC)CCNC(=O)CSCc1ccc(C)cc1,28.2µM*,u,x,x,x
O=C(COc1ccc(S(=O)(=O)NC2CCCC2)cc1)NCC1CCCO1 (centres undefined),1.1%,x,x,x,x
Cc1ccc(NC(=O)CSc2nc3ccc(NC(=O)c4cccc(Cl)c4)cc3s2)c(C)c1,x,6.4%[46 µM],x,x,x
Cn1cc2c(=O)n(/N=C/c3ccccc3)cnc2n1,-5.7%,-13.2%,-1.7%,-82.3*,1.7%
CC(C)NC(=O)/C(C#N)=C/c1cccc(NC(=O)c2ccccc2Cl)c1,14.1µM*,u,-22.5%,32.4,-4.5%
Cc1cc(C)c(S(=O)(=O)Nc2ccc(C(=O)O)c(O)c2)cc1C,u,x,-7.7%,x,-9.7%
COc1ccc(S(=O)(=O)N2CCN(c3ccc(C)cc3C)CC2)cc1OC,-8.0%,u,-21.2%,-82.7*,-2.6%
COc1ccc(C2C(C#N)=C(N)Nc3onc(C(C)(C)C)c32)c(OC)c1 (centres undefined),12.5%,-11.1%,-5.8%,u,-0.4%
NC(=O)C1CCN(c2ccc(C(F)(F)F)cc2[N+](=O)[O-])CC1,8.0%,5.8%,-9.8%,24.4,-2.1%
COc1ccc(C(C(=O)NCC2CCCO2)N(C(=O)CNC(=O)c2cccs2)c2ccc(C)cc2)cc1OC (centres undefined),2.5%,x,x,x,x
O=C(/C=C/c1ccco1)NCc1ccc2c(c1)OCO2,20µM*,-3.1%[46 µM],x,x,x
O=C(Nc1ccc(F)cc1F)c1cc(-c2ccccc2O)no1,x,1.5%[46 µM],x,x,x
CCN(Cc1ccccc1)c1ccc(/C=N/NC(=O)c2cccc(S(=O)(=O)N3CCOCC3)c2)cc1,u,u,u,u,-0.2%
COc1ccc(Br)cc1CNc1ccc(O)cc1,10µM*,-5.0%,-18.1%,2.4,-19.1%
COc1ccc(CN(C(=O)COc2ccccc2OC)C2CCS(=O)(=O)C2)cc1 (centres undefined),x,7.7%[46 µM],x,x,x
COc1ccc(NC(=O)c2csc3c2CCCC3)cc1,2.0%,0.5%,-5.6%,6.4,2.0%
CC(=O)N1CCC(=NNC(=O)c2cccs2)CC1,-15.5%,-1.8%,0.2%,-109.0*,0.5%
Cc1cccc(CNc2cc(-c3ccc(C(=O)N(C)C)cc3)ncn2)c1,u,-2.1%,u,x,-3.2%
COC(=O)c1ccc2c(c1)S(=O)(=O)NC(=NCc1ccco1)S2,-13.2%,-0.7%,14.1µM*,18.1,-2.4%
SMILES,ALDH1A1 block,Lamin A splicing,HPGD block,PNC inhibitor,12-hLO inh
Cc1ccc(C(=O)CC2(O)C(=O)N(C)c3ccccc32)o1 (centres undefined),25.1µM*,-8.8%,-27.2%,u,5.7%
CCOC(=O)c1c(C)[nH]c(C(=O)N/N=C/c2ccc(Br)cc2)c1C,-5.2%,u,-15.5%,-112.6*,1.3%
O=C(COc1ccc(Cl)cc1)N1CCN(c2ccc([N+](=O)[O-])c(N3CCCCC3)c2)CC1,2.51µM*,-22.3%,-8.9%,26.6,-3.9%
COc1ccc(C(c2nnnn2CCc2ccccc2)N2CCN(C3CCCC3)CC2)cc1 (centres undefined),-5.8%,u,x,47.8,2.4%
COc1ccccc1CN1CCC2(CC1)CCN(C(=O)c1ccco1)CC2,u,x,-1.2%,x,1.5%
CCc1cc(-c2n[nH]c(=S)n2-c2ccccc2C)cs1,8.91µM*,8.1%,u,35.5,-20.0%
Cc1ccc(C(=O)CC2(O)C(=O)N(CN3CCOCC3)c3ccccc32)cc1 (centres undefined),14.1µM*,15.9%,-15.3%,19.6,-9.1%
COc1ccc(/C=N/NC(=O)c2cccc([N+](=O)[O-])c2)cc1OC(=O)c1ccccc1,u,u,u,1.8,-4.3%
O=[N+]([O-])c1ccc(Cl)cc1N1CCOCC1,5.7%,7.2%[46 µM],x,x,x
Cn1c(=O)[nH]c(=O)c2c1nc(CN1CCN(c3ccccc3F)CC1)n2CCCc1ccccc1,3.16µM*,9.3%,7.4%,u,-4.9%
CCNc1c2c(nc3ccccc13)CC(C)(C)CC2=O,14.1µM*,-9.5%,-5.4%,u,-1.0%
Cc1ccc(CNC(=O)CCC2CCCN(Cc3cccc4ncccc34)C2)o1 (centres undefined),3.4%,1.0%[46 µM],x,x,x
CC(=O)NC1C(c2nc3ccccc3s2)=C(c2ccccc2)C(=O)N1c1ccc(C)cc1 (centres undefined),7.94µM*,-1.9%,-24.3%,18.6,-4.0%
O=C(O)c1ccccc1-c1ccccc1C(=O)c1ccccc1,-9.1%[13.5 µM],x,-9.9%,x,-0.9%[11.4 µM]
CN(C)c1ccc(NC(=O)CSC2=Nc3ccccc3C3=NC(CCC(=O)NCc4cccs4)C(=O)N23)cc1 (centres undefined),x,-20.1%[46 µM],x,x,x
COc1ccc2c(c1)C(C)=CC(C)(C)N2S(=O)(=O)c1ccc(C)cc1,-1.7%,x,x,x,x
CN(C)CCCN(C(=O)CCc1ccccc1)c1nc2ccc(Cl)cc2s1,-25.7%,-11.1%,-11.4%,39.4,3.9%
COc1ccc(OC)c(NC(=O)c2ccc3nc(-c4ccccc4)c(-c4ccccc4)nc3c2)c1,10µM*,-8.8%,-11.0%,-28.3,1.0%
CSc1ncccc1C(=O)Nc1ccc(S(=O)(=O)NC2=NCCCCC2)cc1,8.91µM*,-7.7%[46 µM],x,x,x
CCOc1ccc(C=NC23CN4CN(CN(C4)C2)C3)cc1,20µM*,7.5%,-11.3%,38.0,4.9%
CCCC(=O)N(CCN(C(=O)CCC)c1ccccc1)c1ccccc1,4.3%,-12.1%,-4.3%,-100.0*,1.9%
O=C(NCc1ccc2c(c1)OCO2)c1ccco1,3.3%,x,x,x,x
CCn1c(SCC(=O)N2CCN(c3ccccc3)CC2)nnc1-c1ccncc1,25.1µM*,0.1%,20µM*,-100.0*,-1.4%
COc1cccc(C(=O)Cn2c(Br)nc3c2c(=O)n(C)c(=O)n3C)c1,0.1%,2.4%,-12.4%,13.1,3.8%
CSc1ccc(S(=O)(=O)Nc2ccc3c4c(cccc24)CC3)cc1,u,7.7%,-13.3%,31.9,-16.3%
Cc1ccc(C(=O)Nc2cc(Cl)ccc2OC(=O)c2ccc(C)cc2)cc1,-2.2%,6.2%,-19.5%,77.3,0.6%
O=C(CN1CCN(c2ccc(Cl)cc2)CC1)c1ccc2c(c1)OCO2,8.91µM*,3.1%,-6.9%,56.7,-18.8%
Cc1ccc(NS(=O)(=O)c2cc(NC(=O)c3ccc4c(c3)NC(=O)CS4)ccc2Cl)c(C)c1,10µM*,u,x,x,x
Cc1cccc(NC(=O)C(=O)NCC(c2cccnc2)N2CCc3ccccc3C2)c1C (centres undefined),x,8.6%[46 µM],x,x,x

# Screens as filed in PubChem BioAssay.
